# A selection: hits, their analogues and other compounds. The true share with any hit is near 3%.
# BioA inh: M. tuberculosis BioA enzyme inhibitors, primary screen, biochemical, plate reader, single point, HTS; purified M. tuberculosis BioA enzyme; inhibition, % at 9.99 µM; 7,8-diaminopelargonic acid synthase BioA (Mycobacterium tuberculosis); hit rate 0.096% among 360,000; in the data active = inhibition above about 40%
# BH1578 lux ind: inducers of Vibrio cholerae quorum light production without autoinducers, primary screen, BH1578 luxS cqsA deficient, single point; V. cholerae BH1578 lux reporter, luminescence, 6 h; activation, % at 18.7 µM; AID 588436, 2011; hit rate 0.16% among 350,000; in the data active = activation mostly above about 9.7%, no sharp cut-off
# FBA Mtb inh: Mtb FBA enzyme inhibitors, primary screen, biochemical, fluorescence, strain H37Rv | hit rate 2.3% among 360,000 | AID 588726, 2011 | purified M. tuberculosis FBA, fluorescence read-out | Fructose-bisphosphate aldolase (Mycobacterium tuberculosis (strain ATCC 25618 / H37Rv)), … | inhibition, % at 1 µM; in the data active = inhibition above about 27%;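 note: 0% = vehicle and 100% = reference inhibitor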
# Target sequence (P9WQA3 whole entry, looked up): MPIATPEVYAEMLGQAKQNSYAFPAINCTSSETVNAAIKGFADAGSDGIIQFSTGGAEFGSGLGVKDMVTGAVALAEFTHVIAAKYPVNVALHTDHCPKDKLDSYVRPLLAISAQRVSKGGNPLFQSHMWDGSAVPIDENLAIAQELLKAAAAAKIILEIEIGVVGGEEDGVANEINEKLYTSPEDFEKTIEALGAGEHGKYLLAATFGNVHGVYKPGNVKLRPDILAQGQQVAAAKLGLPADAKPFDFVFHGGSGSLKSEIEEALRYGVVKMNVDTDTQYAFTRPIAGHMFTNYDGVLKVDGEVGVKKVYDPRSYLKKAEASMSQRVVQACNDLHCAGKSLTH
# GDH-TPI counter: GDH-TPI coupling enzyme inhibitors, primary screen, artefact control for M. tuberculosis FBA inhibitor project, biochemical, absorbance, full deck | GDH-TPI coupled enzyme counterscreen, NADH absorbance | inhibition, % at 4.8 µM | hit rate 1.2% among 360,000 | AID 588335, 2011; in the data active = inhibition above about 30%;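 note: 0% = DMSO wells and 100% = wells lacking the enzyme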
# The depositor's hits bear a star; i = inactive; · = no result given; + = active, no number.
SMILES,BioA inh,BH1578 lux ind,FBA Mtb inh,GDH-TPI counter
COc1cc(C(=O)N/N=C/c2cn(Cc3cccc(F)c3)c3ccccc23)ccc1O,-2.6,i,3.7,35.2*
COc1ccc(CNC(=O)[C@H](C)NC(=O)C2CCN(C(=O)[C@H](CCSC)NC(=O)OC(C)(C)C)CC2)cc1,-0.1,-0.6,2.8,-2.9
Cc1c(CC(=O)O)c(=O)oc2c(C)c(OCc3ccccc3)ccc12,0.6,-0.3,14.1,10.3
N#Cc1nc(-c2ccc(Cl)cc2)oc1NCc1ccco1,-1.9,7.7,174.8*,7.1
COc1ccc(S(=O)(=O)Nc2ccc3c(c2)CC(=O)N([C@@H](C)CO)C[C@@H](C)[C@H](CN(C)Cc2ccncc2)O3)cc1,-0.9,·,·,·
Cc1c(/C=C(\C#N)C(=O)NCc2ccccc2)cc(C#N)n1C,-1.2,-0.4,-3.5,34.9*
Cc1c(C)c2ccc(OCC(=O)N3CCN(c4ccccc4)CC3)cc2oc1=O,15.4,-0.2,3.2,8.9
CN(/N=C/c1ccc([N+](=O)[O-])o1)c1ccccc1,·,-0.1,-15.4,2.7
CCNC(=S)N/N=C/c1cn(Cc2ccc(F)cc2)c2ccccc12,·,-0.2,-1.4,22.1
CCOc1ccc(-c2cc(C(=O)O)c3ccccc3n2)cc1,0.3,i,+,27.3
COc1ccc2cc(C=O)n(C)c2c1,-1.1,-5.3,1.7,44.5*
COc1ccc(N2CCN(C(=O)COC(=O)c3oc4ccc(OC)cc4c3C)CC2)cc1,-1.0,-1.4,13.7,5.2
CC(C)CC#Cc1cnc2c(c1)C(=O)N([C@@H](C)CO)C[C@H](C)[C@H](CN(C)Cc1ccc(C(=O)O)cc1)O2,-3.9,·,·,·
COc1ccc(S(=O)(=O)N(C)C[C@@H]2OCCCC[C@@H](C)Oc3ccc(NC(=O)CCC(F)(F)F)cc3C(=O)N([C@H](C)CO)C[C@H]2C)cc1,-1.6,·,·,·
C=C(C)COc1ccc2c(C)c(CCC(=O)NC3CC3)c(=O)oc2c1,·,-4.3,+,17.6
CCOC(=O)c1cccc(-n2cccc2/C=C2\NC(=O)N(CC(=O)O)C2=O)c1,-1.5,i,0.2,31.4*
c1cncc(-c2nc(N3CCOCC3)c3ccccc3n2)c1,-1.2,-1.8,-2.4,16.7
CNC[C@H]1Oc2ccc(NC(=O)Cc3cn(C)c4ccccc34)cc2C(=O)N([C@@H](C)CO)C[C@H]1C,1.2,·,·,·
COc1ccc(CN2CCC(=O)N(CCO)CC2)cc1OC,0.4,-0.4,0.9,9.2
O=C(O)c1ccc(N/N=C/c2cn(Cc3ccc(F)cc3)c3ccccc23)cc1,5.7,-0.7,11.6,44.4*
Cc1ccc(N2CCCn3c2cc(C)c(C#N)c3=O)cc1C,-1.0,i,5.2,38.8*
N#C/C(=C\c1cn(-c2ccccc2)nc1-c1cccnc1)c1nnc2n1CCCCC2,4.2,-1.0,3.2,38.8*
COc1ccc2cc(C(=O)N/N=C/c3cc(OC)c(OC)c(OC)c3)[nH]c2c1,0.3,-1.4,3.9,49.3*
O=C(C[C@@H]1C[C@@H]2c3cc(NC(=O)CC4CC4)ccc3O[C@@H]2[C@H](CO)O1)NCc1cccnc1,0.8,·,·,·
Cc1ccccc1/C=N/Nc1nc2ccccc2[nH]1,·,-0.4,189.3*,12.3
SMILES,BioA inh,BH1578 lux ind,FBA Mtb inh,GDH-TPI counter
COc1cc(O)oc1C=Nc1ccc(Cl)cc1,-0.3,25.8*,-3.2,13.2
CNC[C@H]1Oc2ccc(NC(=O)Cn3cnnn3)cc2CC(=O)N([C@@H](C)CO)C[C@@H]1C,2.2,·,·,·
CN(C)S(=O)(=O)c1cccc(NC(=S)N/N=C/c2ccco2)c1,1.5,-4.2,4.4,52.0*
C=C(C)COc1ccc2c(C)c(C)c(=O)oc2c1OCC(=C)C,0.9,-0.2,12.1,-6.2
CC(C)OC(=O)N(C)C[C@H]1OCc2ccccc2-c2ccccc2C(=O)N([C@@H](C)CO)C[C@@H]1C,-2.3,·,·,·
Cc1c(/C=N/Nc2ccc(C(=O)O)cc2)c2ccccc2n1C,-1.8,-0.4,4.4,40.5*
CCCN(C)C[C@@H]1OCCCC[C@H](C)Oc2ccc(N(C)C)cc2C(=O)N([C@H](C)CO)C[C@@H]1C,-0.4,·,·,·
Cc1nnc2c(N3CCN(C(=O)c4ccco4)CC3)nc3ccccc3n12,0.7,-0.4,4.1,18.5

# Source: PubChem
